Test results: PubChem BioAssay (NCI)
About 83,000 compounds went through this panel and 20% of them were active in at least one assay; those are over-represented in the sample as a whole.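 A percent growth of 40 corresponds to 60% growth inhibition; 0 means no net growth; -100 means all cells died. Active threshold: below 10.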 A number with no mark means an inactive call. Activity calls are given as the source filed them.

Legend:
Assay in all cases: NCI-60 one-dose screen, 48 h (100 = growth as untreated, 0 = no growth, -100 = all killed)
SR leukemia = settings: 10 µM unless noted
RPMI-8226 leukemia = settings: 10 µM unless noted
OVCAR-8 ovarian = settings: 10 µM unless noted
OVCAR-5 ovarian = settings: 10 µM unless noted
OVCAR-4 ovarian = settings: 10 µM unless noted
SK-OV-3 ovarian = settings: 10 µM unless noted
IGROV1 ovarian = settings: 10 µM unless noted
OVCAR-3 ovarian = settings: 10 µM unless noted
HS 578T breast = settings: 10 µM
NCI/ADR-RES ovarian = settings: 10 µM unless noted
BT-549 breast = settings: 10 µM unless noted
MDA-MB-435 melanoma = settings: 10 µM unless noted
SW-620 colon = settings: 10 µM unless noted
MCF7 breast = settings: 10 µM unless noted
HCT-116 colon = settings: 10 µM unless noted
HCC-2998 colon = settings: 10 µM unless noted
KM12 colon = settings: 10 µM unless noted
T-47D breast = settings: 10 µM unless noted

SMILES	growth (SR leukemia)	growth (RPMI-8226 leukemia)	growth (OVCAR-8 ovarian)	growth (OVCAR-5 ovarian)	growth (OVCAR-4 ovarian)	growth (SK-OV-3 ovarian)	growth (IGROV1 ovarian)	growth (OVCAR-3 ovarian)	growth (HS 578T breast)	growth (NCI/ADR-RES ovarian)	growth (BT-549 breast)	growth (MDA-MB-435 melanoma)	growth (SW-620 colon)	growth (MCF7 breast)	growth (HCT-116 colon)	growth (HCC-2998 colon)	growth (KM12 colon)	growth (T-47D breast) [%]
Nc1n[nH]c2ccc([C@@H]3Nc4c(F)cc5[nH]ncc5c4[C@H]4C5CCC(C5)[C@@H]34)cc12 (stereo partly drawn)	42.8%	21.3%	22%	30.8%	29.4%	39.1%	20.9%	-16.7% (active)	20.9%	13.8%	27%	-11.5% (active)	21.8%	18.5%	7.44% (active)	28.1%	10.4%	
C=C(CN1CC=CCC1)[C@@H]1CC[C@]2(C(=O)OC)CC[C@]3(C)[C@H](CC[C@@H]4[C@@]5(C)CC[C@H](OC(C)=O)C(C)(C)[C@@H]5CC[C@]43C)[C@@H]12	69.4%	50%	103%	118%	91.3%	103%	91.8%	92.5%	109%	107%	85.6%	90.7%	102%	88.2%	86.7%	108%	78.6%	
Oc1c(-c2cc(C(F)(F)F)[nH]n2)cc(Cl)c(OCc2ccc(Cl)cc2)c1-c1ccc(Cl)c(C(F)(F)F)c1	15.2%	-27.9% (active)	9.67% (active)	30.3%	19%	6.29% (active)	19.8%	10.5%	5.31% (active)	9.38% (active)	-11.9% (active)	-16.9% (active)	8.41% (active)	2.3% (active)	-23.8% (active)	12.7%	1.97% (active)	
C#CC[C@@H]1C[C@]2(C)[C@H]3CC=C4[C@H]5[C@@H](C)[C@H](C)CC[C@]5(C(=O)NCCCCN)CC[C@@]4(C)[C@]3(C)CC[C@H]2C(C)(C)[C@H]1OC(C)=O	-19.2% (active)	5.75% (active)	63.7%	108%	68.3%	109%	74.8%	55.6%	102%	86.1%	93.8%	40%	20.1%	12.2%	-56.4% (active)	30%	38.3%	
C/C(=N\OC(=O)Nc1ccccc1)c1ccccc1	81.5%	99.1%	106%	98.4%	92.9%	115%	106%	108%	85.1%	107%	99.9%	95.1%	98.2%	95%	105%	117%	107%	
CCCCn1c(-c2ccc(F)cc2)nc2cc(OC)c(OC)cc2c1=O	34.4%	40.2%	109%	108%	112%	120%	79.4%	106%	101%	93.9%		101%	98.3%	88.2%	67.3%	103%	95.8%	89.1
COC(=O)C(CCC(=O)CCl)N1C(=O)c2ccccc2C1=O (stereo not drawn)	8.24% (active)	-8.21% (active)	59.2%	79.3%	72.9%	113%	27.2%	19.2%	85.3%	83.5%	55.7%	35.2%	32.9%	26.2%	25%	89.4%	101%	
Cn1nc(C(F)(F)F)cc1-c1cc(Cl)c(OCc2ccc(Cl)cc2)c(-c2ccc(Cl)c(C(F)(F)F)c2)c1O	17.6%	-21.8% (active)	14.5%	10.3%	17.2%	-7.57% (active)	25.9%	7.63% (active)	-5.65% (active)	1.22% (active)	-0.385% (active)	1.41% (active)	12.2%	3.29% (active)	-11.1% (active)	13.6%	7.08% (active)	
CN1CCN(Cc2ccc(NC(=O)c3cncc(C#Cc4ncc5cnccn45)c3)cc2C(F)(F)F)CC1	50.8%	44.3%	70%	35.1%	41.3%	42.8%	42.2%	69.6%	52.2%	92.7%	63.7%	39.3%	22%	36%	16.6%	43.1%	13.2%	
Cc1ccc(-c2cnc3sc4ccc(Cl)cc4n23)cc1	111%	98.6%	103%	106%	86.9%	75.7%	81%	101%	110%	94.6%	100%	105%	89.7%	81.5%	89%	105%	96.5%	
CN1CCN(Cc2ccc(NC(=O)c3ccc(C#N)c(C#Cc4cnc(N)c5ncccc45)c3)cc2C(F)(F)F)CC1	9.25% (active)	69.7%	12.6%	18%	75.2%	97.6%	55.3%	102%	68.2%	94%		56%	23.4%	16.3%		112%	13.5%	112
COc1c(-c2cc(-c3ccc(C)o3)[nH]c(=O)n2)c(O)cc2occc12	27.1%	74.8%	73%	99%	72.4%	81.8%	58.4%	32.9%	54.5%	29.7%	54%	-38.6% (active)	22.3%	28.1%	42.8%	92.1%	36.1%	
Nc1nc2ccc([C@@H]3Nc4ccc5[nH]ncc5c4[C@H]4[C@H]5CCC(C5)[C@H]43)cc2s1	51.1%	19.5%	37.5%	21.3%	14.4%	-17.5% (active)	33.3%	-6.66% (active)	8.66% (active)	17.4%	36.7%	-62.4% (active)	-3.94% (active)	-0.0226% (active)	12.1%	49.3%	3.63% (active)	
CCNC(=S)N(Cc1ccccc1)Cc1ccccc1	72%	110%	103%	91%	124%	105%	113%	123%	136%	106%	119%	105%	115%	107%	110%	98.3%	114%	
CCCOC(=O)C1c2cc3c(cc2CC(C)C1C(=O)OCCC)OCO3 (stereo not drawn)	90.7%	99.8%	102%	84.7%	88.7%	101%	75.8%	110%	103%	81.4%		104%	101%	100%	60.1%	98.6%	108%	86.2
C#CC[C@@H]1C[C@]2(C)[C@H]3CC[C@@H]4[C@H]5C(C(=C)C)CC[C@]5(C(=O)NCCCN5CCN(CCCN)CC5)CC[C@@]4(C)[C@]3(C)CC[C@H]2C(C)(C)[C@H]1OC(C)=O (stereo partly drawn)	-13.6% (active)	-48.5% (active)	-6.54% (active)	-61.3% (active)	-42.3% (active)	108%	-46.7% (active)	-83% (active)	14.8%	38.8%	75.6%	-73.3% (active)	-79.4% (active)	-75.4% (active)	-95.3% (active)	-23.5% (active)	-74.6% (active)	
COc1ccc(/C=C2\CCCC3=C2N=C2SC(C)=NN2C3c2ccc(OC)c(OC)c2)cc1OC (stereo not drawn)	14.3%	-24.9% (active)	-4.14% (active)	26.5%	41.4%	62.8%	30.4%	23.8%	86.2%	17.7%	33.9%	11.6%	27.3%	19.3%	-28.1% (active)	30.5%	15.5%	
